From PubChem BioAssay (NCI) come the findings set out here.

Holding throughout (assay): NCI-60 one-dose screen, 48 h (100 = growth as untreated, 0 = no growth, -100 = all killed)
Common to all, as to conditions: 10 µM unless noted

Test [1] concerns SR leukemia.
In test [2] the test system is RPMI-8226 leukemia.
Test [3] concerns OVCAR-8 ovarian.
In test [4] the test system is OVCAR-5 ovarian.
Test [5] relates to OVCAR-4 ovarian.
Test [6] concerns SK-OV-3 ovarian.
Test [7] concerns IGROV1 ovarian.
In test [8] the test system is OVCAR-3 ovarian.
Test [9] concerns HS 578T breast.
Test [10] relates to NCI/ADR-RES ovarian.

Several values for one entry are separate records, joined by “and”; a condition that tells them apart may be missing. Equal entries are not always repeated. Compounds without any hit were thinned out: in the full panel of roughly 83,000, 20% have a hit.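 Growth was measured after 48 h exposure to one concentration of compound in 96-well plates. Values under 10 count as active.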 Activity calls are given as the source filed them.

Turning to `Nc1ccccc1Nc1ccccc1`, the growth was 68.2% (inactive) and 72.1% (inactive) in test [1]; 42.3% (inactive) and 29.1% (inactive) in [2]; 95.7% (inactive) and 92.3% (inactive) in test [3]; 129% (inactive) and 115% (inactive) in test [4]; 93.7% (inactive) and 88.9% (inactive) in [5]; 114% (inactive) and 106% (inactive) in test [6]. Further, the growth in test [7] is 100% (inactive) and 109% (inactive); in test [8], 79.8% (inactive) and 57% (inactive); in test [9] it was 89.1% (inactive) and 102% (inactive); in [10], 88% (inactive) and 84.7% (inactive).

With `CN1CCN(Cc2occc(=O)c2O)CCN(C)CCN(Cc2occc(=O)c2O)CC1`, the growth in test [1] is 79.5% (inactive) and 31.1% (inactive); in test [2], 97.2% (inactive) and 29.5% (inactive); in test [3] it was 98.8% (inactive) and 64.2% (inactive); in test [4] it was 104% (inactive) and 72.1% (inactive); in [5], 102% (inactive) and 77% (inactive); in [6], 91% (inactive) and 49.5% (inactive). Moreover, the growth in test [7] was 96.3% (inactive) and 54% (inactive); in test [8], 117% (inactive) and 28.6% (inactive); in test [9], 90.4% (inactive) and 84.2% (inactive); in test [10], 105% (inactive) and 78.7% (inactive).

As to `CN(C)CCCN1c2ccccc2Sc2ccc(Cl)cc21`, the growth in test [1] is 67.9% (inactive) and 105% (inactive) and 62.2% (inactive); in [2], 71% (inactive) and 97.9% (inactive) and 103% (inactive); in [3], 85.6% (inactive) and 93% (inactive) and 94.2% (inactive); in test [4] it was 90.8% (inactive) and 113% (inactive) and 95.6% (inactive); in [5], 83.3% (inactive) and 113% (inactive) and 85.9% (inactive); in [6], 24.1% (inactive) and 76.5% (inactive). Also, the growth was 69.7% (inactive) and 63.4% (inactive) in test [7]; 84.2% (inactive) and 112% (inactive) and 83.4% (inactive) in [8]; 90.3% (inactive) and 90.2% (inactive) and 89.1% (inactive) in test [9]; 85% (inactive) and 109% (inactive) and 89.5% (inactive) in test [10].

For the compound `CC(=O)Nc1ccc(O)cc1`, the growth in test [1] was 117% (inactive) and 98.7% (inactive); in [2], 105% (inactive); in [3], 92.1% (inactive) and 103% (inactive) and 109% (inactive); in test [4], 91.6% (inactive) and 118% (inactive) and 105% (inactive); in [5], 105% (inactive) and 131% (inactive); in test [6], 114% (inactive) and 115% (inactive) and 91.5% (inactive). For the same compound, the growth in test [7] was 107% (inactive) and 114% (inactive); in test [8], 103% (inactive) and 102% (inactive) and 107% (inactive); in [9] it was 113% (inactive) and 109% (inactive); in test [10] it was 101% (inactive) and 93.7% (inactive) and 104% (inactive).

`O=C(Nc1ccc(Br)cc1)c1cc(Br)ccc1O`: the growth is 1.42% (active) in test [1]; 16.9% (inactive) and -8.2% (active) in [2]; 22.5% (inactive) and 20.5% (inactive) in [3]; 30.4% (inactive) and 17.4% (inactive) in test [4]; 9.76% (active) and 24.8% (inactive) in test [5]; 4.48% (active) and -11.3% (active) in test [6]. Also, the growth in [7] was 13.6% (inactive); in test [8], -18.3% (active) and -5.1% (active); in test [9], -1.71% (active) and -5.35% (active); in test [10], 4.45% (active) and -5.6% (active).

Take `CCN1CCN(CCNc2nccc(-c3c(-c4cccc(O)c4)nc4sccn34)n2)S1(=O)=O`: the growth in test [1] is 59.4% (inactive) and 36.2% (inactive); in [2] it was 69.3% (inactive) and 102% (inactive); in test [3] it was 90% (inactive) and 68.3% (inactive); in test [4], 87.2% (inactive) and 95.5% (inactive); in test [5] it was 106% (inactive) and 77.7% (inactive); in test [6], 38.4% (inactive) and 39.1% (inactive). In addition, the growth in test [7] is 54% (inactive) and 57.5% (inactive); in test [8], 92.9% (inactive) and 86.7% (inactive); in [9], 78% (inactive); in test [10], 102% (inactive) and 103% (inactive).

Take `CO/N=C/C=C\C(=O)N/C=C/C[C@H]1/C=C/[C@H](O)/C=C\C=C\c2cccc(O)c2C(=O)O1`: the growth in test [1] is 6.08% (active) and 20.5% (inactive); in [2] it was 12.8% (inactive) and 11.6% (inactive); in test [3], 27.5% (inactive) and 29.7% (inactive); in [4] it was 39.5% (inactive) and 44.7% (inactive); in test [5], 72% (inactive) and 69.4% (inactive); in [6], 49.6% (inactive) and 35% (inactive). Moreover, the growth in [7] was 36.5% (inactive) and 40.3% (inactive); in test [8], 60.9% (inactive) and 36.3% (inactive); in test [9] it was 50.9% (inactive) and 57.1% (inactive); in [10] it was 44.4% (inactive) and 32.6% (inactive).

Consider `CC(=O)Nc1cccc2c1CCCC2`, for which the growth in test [1] is 104% (inactive) and 109% (inactive); in test [2], 88.8% (inactive) and 99% (inactive); in test [3] it was 86.5% (inactive) and 104% (inactive); in test [4] it was 98.8% (inactive) and 105% (inactive); in test [5], 106% (inactive) and 107% (inactive); in test [6], 89% (inactive) and 92.3% (inactive). Moreover, the growth in test [7] was 119% (inactive) and 96.2% (inactive); in [8], 107% (inactive) and 108% (inactive); in [9], 92.8% (inactive) and 110% (inactive); in test [10], 97.6% (inactive) and 96.9% (inactive).

For `O=C1C2=C(C(=O)c3ccccc31)C(O)(S(=O)(=O)O)C(O)(S(=O)(=O)O)C1N=CC=CC21` (stereo not given), the growth in test [1] was 12.6% (inactive) and 61.2% (inactive); in test [2], 22.9% (inactive) and 44.8% (inactive); in test [3], 24.3% (inactive) and 10.6% (inactive); in [4] it was 51.9% (inactive); in [5] it was 28.7% (inactive) and 24.3% (inactive); in [6], 44.8% (inactive) and 20.9% (inactive). Moreover, the growth in [7] is 33% (inactive) and -16.2% (active); in [8], 22.4% (inactive) and 3.66% (active); in test [9], 13.3% (inactive); in test [10], 11.3% (inactive).

Turning to `CN(C)CCC(=O)c1ccc(Cl)cc1`, the growth in test [1] is 110% (inactive); in test [2], 75.4% (inactive) and 58% (inactive); in [3], 110% (inactive) and 105% (inactive); in [4] it was 117% (inactive) and 113% (inactive); in test [5] it was 105% (inactive) and 118% (inactive); in test [6], 108% (inactive). Further, the growth is 100% (inactive) and 116% (inactive) in test [7]; 115% (inactive) and 113% (inactive) in test [8]; 112% (inactive) in test [9]; 114% (inactive) and 104% (inactive) in test [10].

For the compound `CC(O)(CC(=O)CC(=O)c1ccccc1)c1ccccc1` (stereo not given), the growth is 110% (inactive) and 103% (inactive) in [1]; 106% (inactive) and 88.9% (inactive) in [2]; 106% (inactive) and 102% (inactive) in test [3]; 102% (inactive) and 103% (inactive) in test [4]; 69.9% (inactive) and 118% (inactive) in test [5]; 115% (inactive) and 114% (inactive) in [6]. For the same compound, the growth in test [7] is 91.9% (inactive) and 103% (inactive); in [8], 97.6% (inactive) and 99% (inactive); in [9] it was 102% (inactive); in test [10], 83.1% (inactive) and 72.9% (inactive).

In the case of `Cc1cc(O)c(C(C)C)cc1S(=O)(=O)O` (tested in a mixture with another compound), the growth was 109% (inactive) and -17.3% (active) and 92.1% (inactive) in [1]; 88.4% (inactive) and -13.4% (active) and 99.5% (inactive) in test [2]; 97.7% (inactive) and 13.6% (inactive) and 97.5% (inactive) in test [3]; 80.8% (inactive) and 28.3% (inactive) and 101% (inactive) in [4]; 89.5% (inactive) and 100% (inactive) in test [5]; 105% (inactive) and 5.41% (active) and 118% (inactive) in [6]. Besides, the growth in [7] is 102% (inactive) and -2.34% (active) and 93.9% (inactive); in test [8], 109% (inactive) and -20.4% (active) and 107% (inactive); in test [9], 95.3% (inactive) and -15.9% (active) and 103% (inactive); in test [10], 95.3% (inactive) and 2.8% (active) and 111% (inactive).

As to `O=[N+]([O-])c1ccc(Oc2ccccc2)cc1`, the growth is 89.7% (inactive) and 102% (inactive) in test [1]; 79% (inactive) and 93.9% (inactive) in [2]; 109% (inactive) and 103% (inactive) in [3]; 96.1% (inactive) and 97.3% (inactive) in test [4]; 113% (inactive) and 121% (inactive) in test [5]; 109% (inactive) and 103% (inactive) in [6]. The growth is 84.4% (inactive) and 104% (inactive) in [7]; 111% (inactive) in [8]; 100% (inactive) in [9]; 96.2% (inactive) and 107% (inactive) in test [10].

Regarding `O=[N+]([O-])c1ccc(/C=N\NC(=S)Nc2ccc(F)cc2)cc1`, the growth in [1] was 99.7% (inactive); in test [2], 100% (inactive) and 85.2% (inactive); in [3], 94.1% (inactive) and 95.3% (inactive); in test [4], 115% (inactive) and 94.7% (inactive); in test [5], 92.6% (inactive); in [6] it was 98.5% (inactive) and 91.7% (inactive). Also, the growth in test [7] was 96.8% (inactive) and 99.1% (inactive); in [8], 129% (inactive) and 109% (inactive); in test [9] it was 93.4% (inactive); in test [10], 100% (inactive) and 89.8% (inactive).
